# Source: ChEMBL document CHEMBL3433997, “St. Jude Leishmania screening dataset” (2016)
# Target: Glucose transporter (Leishmania mexicana) (UniProt O61059)
# Experiment: ST_JUDE_LEISH: Cytotoxicity at 2uM final concentration against transgenic Leishmania Mexicana promastigotes LmGT2 that are glucose transport deficient and complemented with the L. Mexicana glucose transporter 2. Activity is measured by DNA content using SYBR green in vitro
# Assay type: functional
row,Compound,inhibition
1,Cc1c(C)n(C2CCCCC2)c2ncnc(OC3CCN(CC(=O)NC4CC4)CC3)c12,1.68%
2,O=C(Cc1ccc(Cl)cc1)NC1CCN(c2ccnc3cc(Cl)ccc23)C1 (stereo not given),0.26%
3,COc1cc(NC(=O)c2ccc(-c3ccccc3)cc2)ccc1OCCCN1CCC(c2ccccc2)CC1,2.91%
4,Cc1cc(NC(=O)c2sc3ccccc3c2O)no1,0.64%
5,COc1cc2nc(N3CCN(C(=O)c4c(Cl)nsc4-c4ccccc4Cl)CC3)nc(N)c2cc1OC,5.08%
6,CN1CCC(NCc2ccc(-c3cccc(S(=O)(=O)NCc4ccccc4)c3)cc2)CC1,-1.01%
7,CCOc1cc(C)ccc1C1CCN(CCCCNC(=O)c2coc(-c3ccc(Cl)cc3)c2)CC1,2.06%
8,CC1(C)CN(CCC2CCC(NC(=O)/C=C/c3ccc(F)cc3F)CC2)Cc2ccc(C#N)cc21 (stereo not given),-1.19%
9,COc1cc2c(cc1CCNCCCCNCCc1cc3c(cc1OC)CCCC3)CCCC2,106%
10,Cc1cccc2nc(-c3ccc(-c4ccc(CN5CCCC(O)C5)cc4)s3)[nH]c12 (stereo not given),3.86%
11,O=C1C(C2CCC(c3ccc(Cl)cc3)CC2)=C2OCC3COC2(O3)c2ccccc21 (stereo not given),-0.99%
12,O=C(Nc1cccc(C(F)(F)F)c1)N1CCOC(CCN2CCC(c3ccccc3)CC2)(c2ccc(Cl)c(Cl)c2)C1 (stereo not given),0.72%
13,C/C=C/COc1ccc2ccccc2c1CNCCCCCCCCNCc1c(OC/C=C/C)ccc2ccccc12,1.19%
14,Cc1ccc(O)c(-c2cc(C(=O)Nc3ccc(S(=O)(=O)N4CCCC(C)C4)cc3)[nH]n2)c1 (stereo not given),0.63%
15,Cc1ccccc1C1CCN(C2CCC(NC(=O)/C=C/c3cccc(F)c3)CC2)CC1 (stereo not given),7.51%
16,Cc1c(Cc2ccccc2Br)cnc2nc(N)nc(N)c12,14.2%
17,O=C(c1cccs1)N(Cc1cccc(-c2ccc(CNCCc3ccccc3)cc2)c1)C1CCN(Cc2ccccc2)CC1,9.34%
18,O=C(NCCSCc1c(F)cccc1Cl)c1cnc2c(c1)nc(-c1c[nH]c(-c3ccccc3)n1)n2CCc1c[nH]cn1,0.97%
19,FC(F)(F)c1cccnc1N1CCC(Nc2nc3cc(Cl)ccc3[nH]2)CC1,3.47%
20,CC(NC(=O)c1ccc(O)c(-c2ccc(Cl)c(Cl)c2)c1)C(=O)NCCN1CCOCC1 (stereo not given),3.62%

row,Compound,inhibition
1,COc1cc(F)c2nccc([C@@H](O)CN3CCC(NCc4ccc5c(n4)NC(=O)CS5)C(F)C3)c2c1 (stereo not given in full),3.18%
2,CCC(=O)c1ccc(-c2ccc(=O)n(CC(=O)N(CCN(CC)CC)Cc3ccc(-c4ccc(C(F)(F)F)cc4)cc3)n2)cc1,-1.47%
3,O=C(NC(CCCN1CCC(c2ccccc2)CC1)c1ccc(Cl)c(Cl)c1)c1cc(C(F)(F)F)cc(C(F)(F)F)c1 (stereo not given),1.89%
4,CC1(C)[C@H]2CC[C@@H](CNc3nc(NCC(=O)Nc4ccc5ccccc5c4)nc(N4CCC(N5CCCC5)CC4)n3)[C@@H]1C2,2.89%
5,Cc1cc(NCCc2ccccc2)nc(NC(=N)Nc2cccc(F)c2)n1,-0.09%
6,Clc1ccc(-c2csc3ncnc(Cl)c23)cc1,4.02%
7,CN(N=Cc1ccccc1)C(=N)NCCCC#Cc1cccc(CN2CCCC2)c1,1.72%
8,Cc1nc(N)nc(N)c1OCCCCOc1ccccc1,2.4%
9,CCOC(=O)C1=C(C)N=c2sc(=Cc3cc(Cl)ccc3O)c(=O)n2C1c1ccc(OC)cc1 (stereo not given),0.91%
10,COc1ccc(S(=O)(=O)Nc2cc(C)cc(Br)c2OC)cc1N1CCN(C(=O)C(Cl)(Cl)Cl)CC1,-0.68%
11,CC(C)(C)CC(C)(C)c1ccc(O)c(C(=O)Nc2ccc([N+](=O)[O-])cc2)c1,0.23%
12,Clc1ccc2c(NCCc3ccccc3)ccnc2c1,2.56%
13,COc1ccc2nc(-c3ccccc3)cc(N/N=C/c3ccc([N+](=O)[O-])cc3)c2c1,2.43%
14,COc1ccc(CCN2CCC(NCc3cccc(N(C)C)c3)CC2)cc1,-1.51%
15,CN1CCc2cc(I)c(O)cc2C1Cc1ccccc1Cl (stereo not given),2.59%
16,CCC(CC)n1c(C)cc2c3c(N)nc(N)nc3ccc21,70.8%
17,CC(C)C(=O)Nc1c(F)cc(F)cc1CCc1ccc(O)cc1,5.01%
18,COc1ccc2nccc(N3CCC(O)(CCNCc4ccc5c(n4)NC(=O)CO5)CC3)c2n1,2.81%
19,COc1ccc(NC(=O)Nc2ccc(-c3ccccc3)cc2)cc1Cn1cnc(N2CCCNCC2)cc1=O,4.94%
20,CC(C)NCc1cccc(-c2ccc(NC(=O)c3ccc(C#N)cc3)cc2)c1,10%
